Only a selection was taken, and hits are over-represented in it overall.
HT1080-NT tox = qHTS for induction of synthetic lethality in tumor cells producing 2HG: qHTS for the HT-1080-NT fibrosarcoma cell line | HT-1080-NT fibrosarcoma viability, CellTiter-Glo ATP luminescence, 48 h | Potency, µM (series often up to 46.1 µM), for inactives: top-dose activity, negative = less viability, actives largely listed as cytotoxic | 360,000 tested, 1.6% active | AID 686970, 2013;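 note: NT is the 2HG producing partner of a matched IDH1 knockdown line; potency is the fitted concentration of half-maximal effect; 0% = DMSO-treated cells and -100% = media-only wells without cells; nearly all actives have a fitted effect of over 55% in size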
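Toxicity toward the 2HG-producing NT line was scored as %Activity, normalised to DMSO and no-cell wells, from CellTiter-Glo luminescence after 48 hours' treatment.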
12-LOX inh = Primary qHTS assay for inhibitors of human arachidonate 12S-lipoxygenase (ALOX12): Round 2. Polyunsaturated fatty acid lipoxygenase ALOX12 (Homo sapiens), P18054. purified 12hLO, xylenol orange hydroperoxide absorbance. Potency, µM (series often up to 108 µM), for inactives: at the highest dose activity change, negative = inhibition, usual class: inhibitors. 580,000 tested, 1.1% active. AID 1671190, 2021; note: potency is the fitted concentration of half-maximal effect
Target sequence (P18054 whole entry, looked up): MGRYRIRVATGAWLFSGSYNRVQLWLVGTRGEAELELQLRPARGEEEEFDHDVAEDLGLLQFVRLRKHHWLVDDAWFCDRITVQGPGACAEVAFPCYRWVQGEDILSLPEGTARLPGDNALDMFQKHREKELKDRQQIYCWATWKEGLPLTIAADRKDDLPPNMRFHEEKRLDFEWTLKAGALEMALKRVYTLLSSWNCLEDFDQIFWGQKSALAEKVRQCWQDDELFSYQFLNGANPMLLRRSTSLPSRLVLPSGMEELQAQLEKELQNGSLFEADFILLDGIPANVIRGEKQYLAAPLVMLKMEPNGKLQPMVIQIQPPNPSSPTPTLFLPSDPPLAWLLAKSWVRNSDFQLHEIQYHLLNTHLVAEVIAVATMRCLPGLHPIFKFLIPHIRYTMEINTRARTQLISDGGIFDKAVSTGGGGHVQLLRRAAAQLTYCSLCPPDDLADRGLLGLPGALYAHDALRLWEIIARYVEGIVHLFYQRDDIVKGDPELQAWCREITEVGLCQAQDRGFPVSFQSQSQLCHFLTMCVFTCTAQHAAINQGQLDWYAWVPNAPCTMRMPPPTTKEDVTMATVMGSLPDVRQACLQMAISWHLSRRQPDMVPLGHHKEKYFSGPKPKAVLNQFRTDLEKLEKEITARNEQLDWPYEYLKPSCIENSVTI
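Hydroperoxide product was detected by ferrous iron/xylenol orange as the 573 to 405 nm absorbance ratio. Arachidonic acid at 40 uM (final) was turned over for 30 min at room temperature by 150 nM human 12hLO, pH 7.0 Hepes buffer, after 15 min compound preincubation.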
TDP1 cell CPT = qHTS for Inhibitors of human tyrosyl-DNA phosphodiesterase 1 (TDP1): qHTS in cells in presence of CPT | 420,000 tested, 12% active | chicken DT40 Tdp1-/-;hTDP1 cells + 20 nM CPT, ATP luminescence, 48 h | Potency, µM (doses to about 46.2 µM), without a hit: at the highest dose activity change, negative = growth inhibition, actives largely listed as inhibitors; note: potency is the fitted concentration of half-maximal effect; nearly all actives have a fitted effect of over 55% in size
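Chicken DT40 Tdp1-/- cells complemented with human TDP1, 400 cells/well, exposed to compounds plus 20 nM camptothecin for at least 48 h at 37 C; viability read as ATP content by CellTiter-Glo luminescence.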
DT40 TDP1 no CPT = qHTS for Inhibitors of human tyrosyl-DNA phosphodiesterase 1 (TDP1): qHTS in cells in absence of CPT; DT40 Tdp1-/- hTDP1 cells, no CPT, ATP luminescence, 48 h; Potency, µM (highest dose often 46.2 µM), for the others: at the highest dose activity change, negative = growth inhibition, usual class: inhibitors; 420,000 tested, 15% active; note: potency is the fitted concentration of half-maximal effect; nearly all actives have a fitted effect of over 55% in size
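Stably hTDP1-transfected Tdp1-null chicken DT40 cells were treated with library compounds minus camptothecin and grown for at least 48 hr at 37 °C, after which cellular ATP was quantified by luminescence.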
IL1B secr inh = qHTS for Inhibitors of Inflammasome Signaling: IL-1-beta AlphaLISA Primary Screen; 360,000 tested, 4.7% active; activity change, % at 57.5 µM; THP-1 LPS/ATP IL-1B secretion, AlphaLISA, 16 h; stronger effect = lower value; in the data active = activity change below about -50%; inconclusive = mostly about -30% to -49%
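Secreted IL-1B measured by AlphaLISA bead assay after 16 h compound exposure of THP-1 cells; compounds (final up to 57.5 uM) added 1 h before LPS (250 ng/mL) and ATP (1.25 mM) stimulation; lower signal means less secretion.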
HT1080 IDH1KD tx = qHTS for induction of synthetic lethality in tumor cells producing 2HG: qHTS for the HT-1080-IDH1KD cell line. 360,000 tested, 2% active. HT-1080 IDH1 knockdown viability, ATP luminescence, 48 h. Potency, µM (titrated, usually from 46.1 µM), for inactives: at the highest dose activity, negative = toxicity, most hits filed as cytotoxic;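 note: potency is the fitted concentration of half-maximal effect; 0% = DMSO wells and -100% = cell-free medium wells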
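CellTiter-Glo luminescence after 48 h compound exposure at 37 degrees C of IDH1-knockdown HT-1080 cells in 5% FBS RPMI. %Activity scaled between DMSO wells and cell-free media wells, with curves fitted and assigned curve classes.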
An asterisk follows results filed as active; ? = inconclusive; · = no result shown; ! = repeats disagree; [ ] = remark or other dose. Unless noted, calls come from the whole dose curve; as a rule, active = well fitted curve in the direction sought with a large enough effect; inconclusive = small, poorly fitted or top-dose-only effect, or another doubt; inactive = no such curve, though single readings can be large; an effect the other way counts as inactive or inconclusive. Unless noted, % is set by controls: 0 for no effect and ±100 for the full control effect.

SMILES | HT1080-NT tox | 12-LOX inh | TDP1 cell CPT | DT40 TDP1 no CPT | IL1B secr inh | HT1080 IDH1KD tx
COc1ccc(CN2CCc3nc(N(C)C)[nH]c(=O)c3CC2)c(Cl)c1OC | · | 43.4% | · | · | · | ·
CC(=O)N1CCN([C@H]2[C@@H]3OC[C@@H](O3)[C@@H](NC(=O)Nc3cccc(C(F)(F)F)c3)[C@@H]2O)CC1 | · | -22.7% | · | · | · | ·
O=C(NCc1cccs1)c1cc(Br)cn2ccnc12 | · | -4.7%[176 µM] | · | · | · | ·
Cc1cccc(C)c1NC(=O)C(c1ccnc2ccccc12)n1c(=O)c(-c2ccco2)nc2ccccc21 (stereo unspecified) | -18.4% | ? | ? | 16.4µM* | -7.7 | -17.1%
Cc1cc(/C=C2\SC(=O)N(C)C2=O)c(C)n1-c1ccc(S(N)(=O)=O)cc1 | 2.7% | ? | 18.4µM* | 9.2µM* | 12.5 | 0.0%
O=C1c2ccccc2C(=O)C1(c1ccccc1)N1CCN(c2cccc(C(F)(F)F)c2)CC1 | · | -13.0% | ? | ? | · | ·
N#CC(C#N)=NNc1ccc2cn[nH]c2c1 | 20.6µM* | ? | 4.11µM* | 4.61µM* | -86.5* | 20.6µM*
O=C1COc2ccc(-c3ccoc3)nc2CN1Cc1ccccc1 | · | -19.4%[176 µM] | · | · | · | ·
COc1cc(/C=C/c2ccc3cccc([N+](=O)[O-])c3n2)ccc1OCC#N | -19.6% | ? | 5.8µM* | 3.66µM* | -13.4 | -28.0%
O=c1nc2sc3ccccc3n2c(=O)n1-c1ccc(Cl)cc1 | 21.9% | 0.0% | ? | 20.6µM* | -15.7 | 14.0%
CCCCCCN1C[C@H](n2cc(C3CC3)nn2)[C@@H](O)C[C@@H]1c1ccccc1 | ? | ? | 20.6µM* | 9.2µM* | 6.7 | ?
Cc1ccccc1NC(=O)Nc1nc2ccc(S(C)(=O)=O)cc2s1 | -17.0% | -15.0% | 9.9% | -16.4% | -3.6 | ?
Cc1ccc(NC(=O)C(Nc2ccccc2)c2ccccc2)cc1 (stereo unspecified) | 24.8% | 0.0% | 0.0% | -1.5% | -11.0 | 15.0%
CCc1ccc(-c2cc(C(=O)NCC3CCCO3)c3cc(C)ccc3n2)cc1 (stereo unspecified) | · | -14.6% | · | · | · | ·
O=C(NCc1coc(-c2cccs2)n1)c1cc(Cl)ccc1Cl | · | 1.9% | · | · | · | ·
COCCn1c(C)cnc1CC1CCN(C(=O)Nc2ccccc2F)C1 (stereo unspecified) | · | 29.8% | · | · | · | ·
CCN1CCCc2cc(CN(CCN3CCOCC3)C(=S)Nc3ccccc3C)ccc21 | -3.5% | ? | -17.5% | 0.8% | 25.4 | 0.6%
CC(C)C1C(=O)Nc2ccc(S(=O)(=O)NCc3ccc(Cl)cc3)cc21 (stereo unspecified) | · | ? | 23.1µM* | 16.4µM* | · | ·
CC(=O)Nc1ccc(/C(C)=N\OC(C)C(=O)Nc2cccc(C)c2)cc1 (stereo unspecified) | · | -23.8% | · | · | · | ·
CCCn1nc(C(=O)OCC(=O)c2ccccc2)c2ccccc2c1=O | ? | 1.8% | 11.1% | -16.6% | 20.9 | 10.1%
Cc1cc(C)c2oc(C(=O)Nc3cccnc3)cc(=O)c2c1 | · | 2.9% | · | · | · | ·
O=C(NCC1CCN(Cc2cccc(Cl)c2)CC1)C1CCCN(c2ncnc3c2nc2n3CCCCC2)C1 (stereo unspecified) | 20.6µM* | -25.1% | 25.9µM* | ? | ? | ?
Fc1ccccc1NC(=S)NN(Cc1ccccc1)c1ccccc1 | 11.2µM* | -4.8% | ? | ? | 2.6 | ?
Cc1cccc(NC(=O)Cn2nc(-c3cccc([N+](=O)[O-])c3)c3ccccc3c2=O)c1 | · | -1.9% | · | · | · | ·
Cc1cc(C)c2cc(CN(Cc3ccco3)C(=O)NCc3ccccc3)c(=O)[nH]c2c1 | -17.5% | ? | 9.3% | -9.8% | -58.2* | -19.4%
SMILES | HT1080-NT tox | 12-LOX inh | TDP1 cell CPT | DT40 TDP1 no CPT | IL1B secr inh | HT1080 IDH1KD tx
COC[C@@H]1CN(c2ncccn2)C[C@H]1C(=O)NCC(F)(F)F | · | 30.2% | · | · | · | ·
CS(=O)(=O)Nc1ccccc1NC(=O)CCCc1ccccc1 | · | -9.8% | · | · | · | ·
Cc1nn(C)c(C(=O)Nc2c(C)nn(C)c2C)c1Br | · | 25.8% | · | · | · | ·
CC1CCN(C(=O)c2ccc(N3CCOCC3)c([N+](=O)[O-])c2)CC1 | 1.9% | 176.6% | -29.9% | ? | -3.9 | 2.1%
CC(C)C(NS(=O)(=O)c1cccc2nsnc12)C(=O)Nc1nccs1 (stereo unspecified) | 3.9% | -6.4% | -3.6% | 6.6% | 27.0 | -6.9%
CC(Sc1nncn1C)C(=O)Nc1nnc(-c2ccccc2)s1 (stereo unspecified) | 14.2% | 2.5%[57.4 µM] | 0.0% | 0.1% | -26.4 | 8.2%
CCC(=O)Nc1ccccc1N1CCN(c2ccc(F)cc2)CC1 | -0.7% | -1.3% | 20.6µM* | ? | -25.7 | 5.7%
CCC(C)Nc1nc(C)nc2c1oc1ccccc12 (stereo unspecified) | -18.6% | ? | 18.4µM* | 16.4µM* | 25.0 | -14.5%
O=C(Cc1ccccc1)N1CCC(N2CC(OCC3CC3)C23CCOCC3)CC1 (stereo unspecified) | · | 10.1% | · | · | · | ·
CN1CCCC1CCNc1ccc2oc3ccccc3c(=O)c2c1 (stereo unspecified) | -18.9% | -0.9% | ? | ? | -79.2* | -2.4%
Cc1ccc(Sc2cnc(N)nc2C)cc1 | 1.9% | 1.3% | ? | 16.4µM* | -10.8 | -3.9%
O=C1C(NS(=O)(=O)c2cccs2)=C(N2CCN(Cc3ccccc3)CC2)C(=O)c2ccccc21 | -1.5% | -15.4% | ? | 16.4µM* | 4.6 | -11.1%
COc1ccc(CNC(=O)c2ccc(-c3cnn(C)c3)c3ccoc23)cc1OC | 0.5% | 4.1% | -73.0% | ? | -22.3 | -5.3%
Cc1ccc(S(=O)(=O)CNC(=S)c2cccc(Cl)c2)cc1 | 4.6% | 10µM* | -9.0% | ? | -9.3 | -28.6%
Cc1ccc(NC(=S)NCCc2ccccc2)nc1 | -16.7% | ? | ? | 5.8µM* | 38.8 | 3.6%
Fc1ccc(-c2ccnc3nc(N4CCN(c5ccccc5)CC4)nn23)cc1 | 12.6% | -29.9% | -2.0% | 6.5% | 0.0 | 7.6%

Compound activity from PubChem.
